From PubChem BioAssay (NCATS) come the findings set out here.

Assay [1] in a line: qHTS drug screen for cell cycle checkpoint inhibitors in PARPi-resistant BRCA-mutant ovarian cancer cell lines. (AID 1963452; calls by dose curve). The conditions noted are these: PEO1/OlaR viability, CellTiter-Glo luminescence, 96 h, stronger effect = lower value. The method, boiled down: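 PEO1, PEO4 and PEO1/OlaR ovarian cancer cells, 600 per well, exposed 96 h at 37C to a dilution series. Viability read by CellTiter-Glo luminescence, normalized to DMSO and empty wells; activity summarized as Z-AUC.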

The nature of assay [2]: qHTS profiling for inhibitors of Plasmodium falciparum proliferation (AID 504749).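 For activity, negative = inhibition: 0% = DMSO vehicle and full inhibition = artemisinin control.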 Note: nearly all actives have a fitted effect of over 60% in size. Note: potency is the fitted concentration of half-maximal effect. To be noted: P. falciparum in erythrocytes, SYBR Green DNA, 72 h. In a few lines: (§1)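 Fluorescence of SYBR Green-bound parasite DNA, read at 485/535 nm, served as the growth measure. Infected erythrocytes were cultured with compound 72 h; artemisinin (0.29 uM) and DMSO wells defined the normalization range.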

Another assay has as its system 3D7. The assay is described as above. To be noted: P. falciparum in erythrocytes, SYBR Green DNA, 72 h; series mostly up to 28.7 µM. The method, boiled down:
as §1

A further assay deals with 7G8. The description is as above. To be noted: P. falciparum in erythrocytes, SYBR Green DNA, 72 h; series mostly up to 28.7 µM. The method, boiled down:
as §1

The next assay concerns AA1029. The assay is described as above. To be noted: P. falciparum in erythrocytes, SYBR Green DNA, 72 h; series mostly up to 28.7 µM. The method, boiled down: as §1
Setting [3] is: at 28.7 µM (top of the series), parasite line A.
The mark [4] stands for this setting: at 28.7 µM (top of the series), parasite line B.

Several values for one entry are separate records, joined by “and”; a condition that tells them apart may be missing. Equal entries are not always repeated. Results filed as inconclusive are left out. Activity calls are given as the source filed them. Unless noted, calls come from the whole dose curve; as a rule, active = well fitted inhibition curve with a large enough effect; inconclusive = small, poorly fitted or top-dose-only effect; inactive = flat fitted curve, though single readings scatter. Where a SMILES comes first, the peptide text is derived from it. [ ]: non-standard residue; d: D form. pGlu = O=C1CC[C@@H](C(=O)O)N1; Thz = O=C(O)[C@@H]1CSCN1

With `N#C/C(=C\c1ccc(O)c(O)c1)C(=O)NCc1ccccc1`, the Z-AUC is 1.6 (inactive) in assay [1], 1.01 in assay [1] (measured here: PEO1 parental Z-AUC) and 0.772 in assay [1] (measured here: PEO4 Z-AUC).

On to `CC(C(=O)O)c1ccc2c(c1)[nH]c1ccc(Cl)cc12` (configuration not stated), for which the activity, negative = inhibition in assay [2] (setting [3]) is 3.75% (inactive); in assay [2] (setting [4]), 2.58% (inactive). Also, the Potency entry in the assay on 3D7, in the assay with 7G8 and in the assay with AA1029 was “inactive” each time.

`O=C(O)/C=C/C(O)c1ccc(Cl)cc1` (configuration not stated): the figures for the activity, negative = inhibition in assay [2] (setting [3]) and in assay [2] (setting [4]) were 0.108% (inactive) and 10.3% (inactive), respectively. Further, the Potency result in the assay on 3D7, with 7G8 and in the assay on AA1029 was “inactive” throughout.

For `[O-][n+]1ccccc1SSc1cccc[n+]1[O-]`, the Potency (in assay [2] (parasite line A); in assay [2] (parasite line B); in the assay with 3D7; in the assay on 7G8; in the assay with AA1029) was 891 nM (active) each time.

Consider `c1ccc2sc(SSc3nc4ccccc4s3)nc2c1`, for which the activity, negative = inhibition was 6.98% (inactive) in assay [2] (setting [3]) and -5.71% (inactive) in assay [2] (setting [4]). The Potency entry in the assay on 3D7, in the assay on 7G8 and in the assay on AA1029 was “inactive” in each case.

For the molecule `COc1ccc(-c2cc(=S)ss2)cc1`, the figures for the activity, negative = inhibition in assay [2] (setting [3]) and in assay [2] (setting [4]) were -10.3% (inactive) and -12.9% (inactive), respectively. In addition, the Potency result in the assay with 3D7 and in the assay on AA1029 was “inactive” throughout. For the same molecule, the Potency in the assay on 7G8 was 12600 nM (active).

As to `O=C(Nc1ccc(C(=O)O)c(O)c1)c1ccccc1`, the figures for the activity, negative = inhibition in assay [2] (setting [3]) and in assay [2] (setting [4]) were -20.7% (inactive) and -1.01% (inactive), respectively. Besides, the Potency result in the assay on 3D7, with 7G8 and in the assay on AA1029 was “inactive” each time.

With `O=C(O)c1ccccc1Nc1cccc(C(F)(F)F)c1`, the activity, negative = inhibition in assay [2] (setting [3]) was -6.43% (inactive); in assay [2] (setting [4]), 10.3% (inactive). Moreover, the Potency entry with 3D7, in the assay on 7G8 and in the assay on AA1029 was “inactive” in each case.

Consider `C=CC(N)CCC(=O)O` (configuration not stated), for which the activity, negative = inhibition in assay [2] (setting [3]) is 0.626% (inactive); in assay [2] (setting [4]), 10.5% (inactive). Further, the Potency result in the assay with 3D7, in the assay on 7G8 and in the assay with AA1029 was “inactive” throughout.

For the molecule `C=C(Nc1ccc(OCC)cc1)Nc1ccc(OCC)cc1`, the activity, negative = inhibition is 1.26% (inactive) and 13.3% (inactive) in assay [2] (setting [3]); -29.4% (inactive) and 7.39% (inactive) in assay [2] (setting [4]). Further, the Potency entry in the assay with 3D7, in the assay with 7G8 and with AA1029 was “inactive” in each case.

Turning to `Nc1c(CC(=O)O)cccc1C(=O)c1ccc(Br)cc1`, the activity, negative = inhibition in assay [2] (setting [3]) was 12.5% (inactive); in assay [2] (setting [4]), 11.2% (inactive). Further, the Potency result in the assay with 3D7, in the assay on 7G8 and in the assay with AA1029 was “inactive” in each case.

Take `Nc1ccc(O)c(C(=O)O)c1`: the activity, negative = inhibition is -0.61% (inactive) in assay [2] (setting [3]) and -10.7% (inactive) in assay [2] (setting [4]). For the same molecule, the Potency result in the assay with 3D7, in the assay with 7G8 and with AA1029 was “inactive” throughout.

Turning to `Nc1ccc(C(=O)O)c(O)c1`, the activity, negative = inhibition in assay [2] (setting [3]) was 9.01% (inactive); in assay [2] (setting [4]) it was -22.6% (inactive). The Potency result in the assay with 3D7, in the assay with 7G8 and in the assay with AA1029 was “inactive” each time.

Take `NC(=O)C(c1ccccc1)(c1ccccc1)[C@@H]1CCN(CCc2ccc3c(c2)CCO3)C1`: the activity, negative = inhibition in assay [2] (setting [3]) was -17.4% (inactive); in assay [2] (setting [4]) it was -5.16% (inactive). In addition, in the assay with 3D7, the Potency entry was “inactive”. Further, the Potency in the assay with 7G8 was 11200 nM (active).

`CCCCCC[C@@H](O)C/C=C\CCCCCCCC(=O)O`: the results for the activity, negative = inhibition in assay [2] (setting [3]) and in assay [2] (setting [4]) were -10.4% (inactive) and -8.48% (inactive), respectively. For the same molecule, the Potency result with 3D7, in the assay on 7G8 and in the assay with AA1029 was “inactive” in each case.

For `CC1(C)S[C@@H]2[C@H](NC(=O)[C@H](NC(=O)N3CCN(S(C)(=O)=O)C3=O)c3ccccc3)C(=O)N2[C@H]1C(=O)O`, the activity, negative = inhibition was -8.81% (inactive) in assay [2] (setting [3]) and -7.98% (inactive) in assay [2] (setting [4]). Also, the Potency result in the assay with 3D7, in the assay with 7G8 and in the assay with AA1029 was “inactive” in each case.

Take `Cc1c(Nc2ncccc2C(=O)O)cccc1C(F)(F)F`: the activity, negative = inhibition in assay [2] (at 12.8 µM (top of the series), parasite line A) was 7.85% (inactive); in assay [2] (at 12.8 µM (top of the series), parasite line B), -2.62% (inactive). Moreover, the Potency result with 3D7, with 7G8 and in the assay on AA1029 was “inactive” each time.

In the case of `Cc1ccc(O)c(-n2nc3ccccc3n2)c1`, the figures for the activity, negative = inhibition in assay [2] (setting [3]) and in assay [2] (setting [4]) were 4.17% (inactive) and 15.3% (inactive), respectively. Also, the Potency result with 3D7, in the assay with 7G8 and in the assay with AA1029 was “inactive” in each case.

For the molecule `O=C(/C=C/c1ccccc1)NCCO`, the values for the activity, negative = inhibition in assay [2] (setting [3]) and in assay [2] (setting [4]) were 4.35% (inactive) and -2.74% (inactive), respectively. Moreover, the Potency entry with 3D7, with 7G8 and in the assay on AA1029 was “inactive” throughout.

Regarding `O=C1CC[C@@H](C(=O)N2CSC[C@H]2C(=O)O)N1` ([pGlu]-[Thz]-OH), the activity, negative = inhibition in assay [2] (setting [3]) is 14.8% (inactive); in assay [2] (setting [4]), 2.84% (inactive). Further, the Potency entry in the assay with 3D7, with 7G8 and in the assay on AA1029 was “inactive” throughout.

As for `CC1(C)C[C@@H]1C(=O)N/C(=C\CCCCSC[C@H](N)C(=O)O)C(=O)O`, the activity, negative = inhibition in assay [2] (setting [3]) was 10.1% (inactive); in assay [2] (setting [4]), -12.7% (inactive). For the same molecule, the Potency result in the assay with 3D7, in the assay with 7G8 and in the assay on AA1029 was “inactive” each time.

As to `CC(=O)[C@]1(O)Cc2c(O)c3c(c(O)c2[C@@H](O[C@H]2C[C@H](N)[C@H](O)[C@H](C)O2)C1)C(=O)c1c(O)cccc1C3=O`, the Potency in assay [2] (parasite line A) is 7080 nM (active); in assay [2] (parasite line B), 12600 nM (active); in the assay on 3D7, 3160 nM (active); in the assay on 7G8 it was 1120 nM (active); in the assay with AA1029 it was 7080 nM (active).

Turning to `COc1cc2c3cc1Oc1cc(ccc1O)C[C@@H]1c4c(cc(OC)c(O)c4Oc4ccc(cc4)C[C@@H]3N(C)CC2)CC[N+]1(C)C`, the activity, negative = inhibition is 5.03% (inactive) in assay [2] (setting [3]) and 8.98% (inactive) in assay [2] (setting [4]). Further, the Potency result with 3D7, with 7G8 and with AA1029 was “inactive” in each case.

`Cc1[nH]cnc1CN1CCc2c(c3ccccc3n2C)C1=O`: the activity, negative = inhibition in assay [2] (setting [3]) is 12% (inactive); in assay [2] (setting [4]), 7.41% (inactive). For the same molecule, the Potency entry in the assay on 3D7, with 7G8 and in the assay on AA1029 was “inactive” throughout.

In the case of `CC1OC1P(=O)(O)O` (configuration not stated), the figures for the activity, negative = inhibition in assay [2] (setting [3]) and in assay [2] (setting [4]) were -11.9% (inactive) and 1.11% (inactive), respectively. Further, the Potency result in the assay on 3D7, in the assay on 7G8 and in the assay with AA1029 was “inactive” each time.

On to `CCCCCCOc1ccccc1C(N)=O`, for which the results for the activity, negative = inhibition in assay [2] (setting [3]) and in assay [2] (setting [4]) were -23.7% (inactive) and 1.07% (inactive), respectively. Besides, the Potency entry with 3D7, with 7G8 and in the assay on AA1029 was “inactive” in each case.
